According to PubChem BioAssay (NCATS):
Records with an inconclusive call do not appear. Activity calls are given as the source filed them. Unless noted, calls come from the whole dose curve; as a rule, active = well fitted curve in the direction sought with a large enough effect; inconclusive = small, poorly fitted or top-dose-only effect, or another doubt; inactive = no such curve, though single readings can be large; an effect the other way counts as inactive or inconclusive.

Key:
[1] = Cytometric Cell-Based qHTS for Inhibitors of the mTORC1 Signaling Pathway in MEF (Tsc2-/-, p53-/-) Cells (AID 2660);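 note: percent of cells above a phospho-rpS6 to PI ratio cutoff in each well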
Method in brief: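 Immunofluorescence qHTS of rpS6 Ser235/236 phosphorylation: MEFs (Tsc2-/-, p53-/-) treated 24 h, 37 C, in DMEM + 10% FBS. Alexa-488 signal normalized to PI count, referenced to rapamycin (7.5 nM) and DMSO; PI cell number recorded for viability.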

[2] = High Content Imaging Cell-Based qHTS for Inhibitors of the mTORC1 Signaling Pathway in MEF (Tsc2-/-, p53-/-) Cells (AID 2666); conditions: at 38.3 µM (top of the series);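 note: percent of cells scored positive for phospho-rpS6 Ser235/236 immunostaining by imaging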
Method in brief: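 Phospho-rpS6 (Ser235/236) immunofluorescence, normalized and scored as % positive cells using rapamycin and DMSO controls, was read in empty-vector Tsc2-/-, p53-/- MEFs after 24 h compound exposure at 37 C; propidium iodide counted cells.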

[3] = High Content Imaging Cell-Based qHTS for Inhibitors of the mTORC1 Signaling Pathway in MEF Cells (AID 2667);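 note: Tsc2-/- p53-/- MEFs stably re-expressing wild-type Tsc2 exposed 24 h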
Method in brief: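 WT MEFs (Tsc2-/-, p53-/- re-expressing Tsc2), in DMEM + 10% FBS, were treated with compound for 24 h at 37 C. Cells were then fixed and stained for phospho-rpS6 Ser235/236 with propidium iodide as cell count. Values are % positive cells, with thresholds set against rapamycin-treated cells.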

[4] = Cytometry Cell-Based qHTS for Inhibitors of the mTORC1 Signaling Pathway in MEF cells (AID 2668);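 note: Tsc2-/- p53-/- mouse embryonic fibroblasts stably re-expressing wild-type Tsc2; percent cells positive for phospho-rpS6 Ser235/236 relative to propidium iodide stain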
Method in brief: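 Phospho-rpS6 (Ser235/236) immunofluorescence over PI signal, scored as % positive cells using thresholds from 7.5 nM rapamycin and DMSO wells, after 24 h compound exposure of WT-Tsc2-rescued Tsc2-/-, p53-/- MEFs. PI cell count recorded for viability.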

[5] = molecular target: Ubiquitin carboxyl-terminal hydrolase 2 (Homo sapiens) (UniProt O75604); test: qHTS Validation Assay for Inhibitors of Ubiquitin-specific Protease USP2a Using CHOP2 as the Reporter (AID 463106)
Ubiquitin carboxyl-terminal hydrolase 2 (Homo sapiens), sequence (O75604 whole entry, looked up): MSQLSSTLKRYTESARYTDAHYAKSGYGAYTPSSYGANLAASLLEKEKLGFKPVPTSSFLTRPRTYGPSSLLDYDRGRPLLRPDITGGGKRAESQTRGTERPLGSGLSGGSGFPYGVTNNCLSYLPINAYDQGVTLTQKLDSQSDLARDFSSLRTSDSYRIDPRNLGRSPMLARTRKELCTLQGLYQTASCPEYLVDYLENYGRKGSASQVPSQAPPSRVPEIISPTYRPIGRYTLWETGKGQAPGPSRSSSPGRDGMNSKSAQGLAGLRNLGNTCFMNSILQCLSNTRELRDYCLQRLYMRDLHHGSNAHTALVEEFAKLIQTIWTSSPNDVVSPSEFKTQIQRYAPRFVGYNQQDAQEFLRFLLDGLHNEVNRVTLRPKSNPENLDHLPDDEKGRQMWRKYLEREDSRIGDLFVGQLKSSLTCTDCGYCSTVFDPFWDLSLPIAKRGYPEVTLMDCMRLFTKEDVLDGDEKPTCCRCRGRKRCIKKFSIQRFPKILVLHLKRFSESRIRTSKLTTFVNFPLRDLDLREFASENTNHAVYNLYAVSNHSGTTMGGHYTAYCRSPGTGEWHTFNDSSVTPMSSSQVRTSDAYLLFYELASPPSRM
Method in brief: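 USP2 core (10 nM final) was preincubated with compound 30 min at RT in pH 8.0 Tris/CaCl2/beta-ME/CHAPS buffer. Ub-CHOP2 and reporter substrate (25 nM final each) were then added, with fluorescence (Ex 485/Em 531) read after 60 min. Data were normalized to NEM full inhibition and fitted to concentration-response curves.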

[6] = molecular target: DNA polymerase III PolC-type (Bacillus subtilis (strain 168)) (UniProt P13267); test: qHTS Validation Assay for the Inhibitors of DNA Replication in Gram-Positive Bacteria (AID 485295);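 note: reconstituted holoenzyme with PolC plus beta clamp SSB and primase; PicoGreen fluorescence of double-stranded DNA made on primed circular M13 template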
Method in brief: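 Double-stranded DNA product detected by PicoGreen fluorescence after EDTA quench. Compound incubated with B. subtilis holoenzyme (PolC, beta subunit, SSB, primase) before substrate addition; primed replication of M13Gori with dNTPs and NTPs at room temperature; DMSO defines 0% inhibition.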

[7] = molecular target: Tumor susceptibility gene 101 protein (Homo sapiens) (UniProt Q99816); test: qHTS Validation Assay for Iinhibitors of HIV-1 Budding by Blocking the Interaction of PTAP/TSG101 (AID 485342; calls by dose curve)
Tumor susceptibility gene 101 protein (Homo sapiens), sequence (Q99816 whole entry, looked up, the tested form may be a part): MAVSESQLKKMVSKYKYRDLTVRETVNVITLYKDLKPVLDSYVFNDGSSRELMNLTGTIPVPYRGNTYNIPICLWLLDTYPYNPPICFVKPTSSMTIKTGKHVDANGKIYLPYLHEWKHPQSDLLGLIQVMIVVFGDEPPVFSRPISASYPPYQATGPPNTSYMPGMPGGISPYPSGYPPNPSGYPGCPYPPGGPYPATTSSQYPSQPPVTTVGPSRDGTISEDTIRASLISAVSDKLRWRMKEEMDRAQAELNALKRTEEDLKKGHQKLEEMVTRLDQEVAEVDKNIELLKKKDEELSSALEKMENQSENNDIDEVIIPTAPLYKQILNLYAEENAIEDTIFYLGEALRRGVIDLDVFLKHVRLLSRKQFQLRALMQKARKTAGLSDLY
Method in brief: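 Fluorescence polarization of 50 nM FITC-PTAP peptide bound to 10 uM Tsg101 binding domain was read after 20 min room-temperature incubation with compounds, in 10 mM HEPES pH 7.5, 0.15 M NaCl, 0.01% Tween 20.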

[8] = molecular target: Beta-2 adrenergic receptor (Homo sapiens) (UniProt P07550); test: qHTS validation assay of beta-arrestin-biased ligands of beta2-adrenergic receptor (AID 485366)
Beta-2 adrenergic receptor (Homo sapiens), sequence (P07550 whole entry, looked up): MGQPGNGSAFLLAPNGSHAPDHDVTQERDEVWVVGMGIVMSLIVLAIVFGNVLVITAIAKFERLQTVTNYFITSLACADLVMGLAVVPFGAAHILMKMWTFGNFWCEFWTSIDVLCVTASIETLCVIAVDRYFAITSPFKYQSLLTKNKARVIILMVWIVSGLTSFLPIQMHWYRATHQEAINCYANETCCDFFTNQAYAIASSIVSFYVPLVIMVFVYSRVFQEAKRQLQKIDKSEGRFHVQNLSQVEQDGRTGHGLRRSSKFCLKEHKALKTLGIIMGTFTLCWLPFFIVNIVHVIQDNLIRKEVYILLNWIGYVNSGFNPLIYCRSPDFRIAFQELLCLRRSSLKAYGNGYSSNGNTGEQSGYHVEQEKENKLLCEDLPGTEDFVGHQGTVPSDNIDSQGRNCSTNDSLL
Method in brief: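 Arrestin-recruitment (Tango) reporter: ligand-bound beta2-AR recruits beta-arrestin, releasing tTA, which upregulates luciferase. Titrations of up to 46 microM incubated 18 hr at 37 degrees C before luminescent readout.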

[9] = molecular target: Thioredoxin reductase 1, cytoplasmic (Rattus norvegicus) (UniProt O89049); test: qHTS Assay for Substrates of Mammalian Selenoprotein Thioredoxin Reductase 1 (TrxR1) (AID 488772);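 note: NADPH fluorescence in the first read after selenite addition and not the 8 min delta; a drop in NADPH fluorescence below the no-compound background marks a TrxR1 substrate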
Thioredoxin reductase 1, cytoplasmic (Rattus norvegicus), sequence (O89049 whole entry, looked up): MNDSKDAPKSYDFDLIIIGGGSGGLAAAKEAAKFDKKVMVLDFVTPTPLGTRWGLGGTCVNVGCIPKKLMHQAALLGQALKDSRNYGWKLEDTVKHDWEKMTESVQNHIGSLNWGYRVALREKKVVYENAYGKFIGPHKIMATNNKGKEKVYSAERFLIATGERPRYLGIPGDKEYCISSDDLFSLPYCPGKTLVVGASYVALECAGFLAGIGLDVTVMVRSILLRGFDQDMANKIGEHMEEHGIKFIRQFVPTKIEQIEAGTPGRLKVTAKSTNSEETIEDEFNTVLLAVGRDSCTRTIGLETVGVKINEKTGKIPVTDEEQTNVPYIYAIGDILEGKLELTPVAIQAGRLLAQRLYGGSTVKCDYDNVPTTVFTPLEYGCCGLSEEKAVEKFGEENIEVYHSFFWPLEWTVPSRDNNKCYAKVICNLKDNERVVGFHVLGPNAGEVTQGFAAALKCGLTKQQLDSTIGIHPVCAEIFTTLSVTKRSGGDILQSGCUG
Method in brief: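 Quantitative HTS in Tris-HCl buffer at pH 7.5 with EDTA and Tween-20, using rat TrxR1, 400 uM NADPH and 400 uM selenite (final). A fall in initial NADPH fluorescence relative to background marked substrate behaviour.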

[10] = molecular target: Thioredoxin reductase 1, cytoplasmic (Rattus norvegicus) (UniProt O89049); test: qHTS Assay for Inhibitors of Mammalian Selenoprotein Thioredoxin Reductase 1 (TrxR1) (AID 488773); conditions: Potency: inhibition;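 note: drop in NADPH fluorescence over an 8 min run after selenite addition; nearly all actives have a fitted effect of over 40% in size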
Method in brief: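 Steps: enzyme (90 nM) plus NADPH (400 uM final), 5 min at ~22 deg C; compound added, 15 min; selenite (400 uM final) added; fluorescence followed for 8 min. Concentration-response curves derived from the normalized delta values.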

[11] = molecular target: Flap endonuclease 1 (Homo sapiens) (UniProt P39748); test: qHTS Validation Assay for the Inhibitors of Human Flap endonuclease 1 (FEN1) (AID 488816)
Flap endonuclease 1 (Homo sapiens), sequence (P39748 whole entry, looked up): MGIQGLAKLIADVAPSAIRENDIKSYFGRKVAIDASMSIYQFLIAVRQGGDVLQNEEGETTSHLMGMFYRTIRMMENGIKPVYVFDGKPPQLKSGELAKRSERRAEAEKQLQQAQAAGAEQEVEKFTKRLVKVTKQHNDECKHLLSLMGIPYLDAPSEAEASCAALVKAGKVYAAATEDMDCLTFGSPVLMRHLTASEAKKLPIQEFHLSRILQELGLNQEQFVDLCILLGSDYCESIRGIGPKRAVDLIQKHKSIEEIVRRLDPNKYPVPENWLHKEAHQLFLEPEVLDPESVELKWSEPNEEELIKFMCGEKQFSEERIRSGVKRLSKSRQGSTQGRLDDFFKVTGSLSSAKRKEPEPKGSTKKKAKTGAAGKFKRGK
Method in brief: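 Human FEN1 (10 nM) preincubated 15 min at room temperature with compounds, then flap DNA substrate added at 50 nM final. Fluorescence read at 0 and 15 min; concentration-response fitted with four-parameter Hill equation.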

[12] = molecular target: M-phase phosphoprotein 8 (Homo sapiens) (UniProt Q99549); test: qHTS Validation Assay for Inhibitors for MPP8 Chromodomain Interactions with Methylated Histone Tails (AID 488949);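 note: AlphaScreen signal from MPP8 chromodomain bound to biotinylated H3K9me3 peptide; top concentration of the series differs between compounds; nearly all actives have a fitted effect of over 55% in size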
Method in brief: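 AlphaScreen proximity signal from streptavidin donor and Ni-chelate acceptor beads (10 ug/mL each) reported binding of MPP8 to trimethyl-K9 H3(1-18) peptide, both at 50 nM. The complex formed 30 min before a 30 min compound exposure at room temperature, in PBS pH 7.4.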

[13] = molecular target: Chromobox protein homolog 1 (Homo sapiens) (UniProt P83916); test: qHTS Validation Assay for Inhibitors of HP1-beta Chromodomain Interactions with Methylated Histone Tails (AID 488953);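 note: loss of AlphaScreen luminescence from HP1-beta binding biotinylated H3K9me3 peptide; nearly all actives have a fitted effect of over 50% in size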
Chromobox protein homolog 1 (Homo sapiens), sequence (P83916 whole entry, looked up): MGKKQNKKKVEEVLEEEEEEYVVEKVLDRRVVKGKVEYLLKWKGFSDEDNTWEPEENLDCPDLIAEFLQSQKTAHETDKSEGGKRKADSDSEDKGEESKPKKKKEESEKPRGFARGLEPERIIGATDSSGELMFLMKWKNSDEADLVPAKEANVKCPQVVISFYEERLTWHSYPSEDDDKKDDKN
Method in brief: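 HP1-beta (50 nM) was preincubated 30 min at room temperature with biotinylated H3(1-18)K9me3 peptide (50 nM) in PBS pH 7.4, 0.01% Tween-20, then with compounds 30 min. AlphaScreen signal was read after streptavidin donor/nickel chelate acceptor beads (10 ug/mL final).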

[14] = molecular target: Methanococcus maripaludis chaperonin (MmCpn) (UniProt Q6LX38); test: High-Throughput Screening for Modulators of Cytosolic Chaperonin Activity: MmCpn Primary Screen (AID 488978);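 note: 50 nM MmCpn enzyme hydrolysing 30 µM ATP at 37 °C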
Methanococcus maripaludis chaperonin (MmCpn), sequence (Q6LX38 1-543): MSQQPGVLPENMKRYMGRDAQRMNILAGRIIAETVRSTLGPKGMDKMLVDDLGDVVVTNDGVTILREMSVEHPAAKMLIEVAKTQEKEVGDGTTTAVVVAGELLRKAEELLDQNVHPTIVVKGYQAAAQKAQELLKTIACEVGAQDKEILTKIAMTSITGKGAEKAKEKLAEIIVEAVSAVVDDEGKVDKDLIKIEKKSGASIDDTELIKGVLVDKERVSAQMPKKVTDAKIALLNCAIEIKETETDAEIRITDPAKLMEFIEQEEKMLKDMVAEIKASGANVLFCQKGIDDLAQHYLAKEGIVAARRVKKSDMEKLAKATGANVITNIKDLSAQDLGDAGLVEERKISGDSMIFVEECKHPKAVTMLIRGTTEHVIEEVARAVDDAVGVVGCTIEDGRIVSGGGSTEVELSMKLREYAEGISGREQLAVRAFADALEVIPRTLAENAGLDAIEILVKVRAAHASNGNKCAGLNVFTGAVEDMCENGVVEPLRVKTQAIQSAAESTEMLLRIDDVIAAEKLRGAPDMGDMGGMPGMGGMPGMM
Method in brief: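 ATPase activity of 50 nM MmCpn was assayed with 30 uM ATP, 10 minutes at 37C, after a 5 min compound preincubation at room temperature. ADP production was read as HTRF emission at 590 and 665 nm.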

[15] = molecular target: D(1A) dopamine receptor (Homo sapiens) (UniProt P21728); test: HTS Assay for Allosteric Agonists of the Human D1 Dopamine Receptor: Primary Screen for Agonists (AID 488981)
D(1A) dopamine receptor (Homo sapiens), sequence (P21728 whole entry, looked up): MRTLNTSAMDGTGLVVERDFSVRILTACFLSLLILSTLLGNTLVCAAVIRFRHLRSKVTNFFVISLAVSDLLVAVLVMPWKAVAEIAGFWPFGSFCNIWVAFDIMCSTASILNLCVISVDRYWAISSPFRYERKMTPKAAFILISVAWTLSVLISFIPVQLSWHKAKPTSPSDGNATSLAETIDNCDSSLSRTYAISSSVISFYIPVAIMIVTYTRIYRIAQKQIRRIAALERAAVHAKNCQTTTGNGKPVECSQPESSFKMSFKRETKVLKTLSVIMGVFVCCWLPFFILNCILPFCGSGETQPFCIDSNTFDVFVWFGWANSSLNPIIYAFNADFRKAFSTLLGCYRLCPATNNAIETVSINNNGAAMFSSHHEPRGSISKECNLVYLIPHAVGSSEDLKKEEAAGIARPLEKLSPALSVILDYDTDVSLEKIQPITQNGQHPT
Method in brief: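 Tetracycline-induced HEK293 Trex D1 cells with forced coupling to calcium, loaded with no-wash calcium dye; kinetic fluorescence read 180 s after compound addition for agonism, then a further 180 s after an EC20 dopamine challenge for potentiation.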

[16] = molecular target: D(1A) dopamine receptor (Homo sapiens) (UniProt P21728); test: HTS Assay for Allosteric Agonists of the Human D1 Dopamine Receptor: Primary Screen for Antagonists (AID 488983);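 note: calcium flux response to an EC80 dopamine challenge measured with no-wash dye; nearly all actives have a fitted effect of over 65% in size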
Method in brief: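 Tetracycline-induced HEK293 T-REx cells expressing force-coupled D1 were plated overnight at 30 C, dye-loaded for calcium, and read kinetically. Compounds were pinned in, then an EC80 dopamine challenge followed after 180 s to reveal antagonism.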

[17] = Validation screen for small molecules that induce genotoxicity in human embryonic kidney (HEK293T) cells expressing luciferase-tagged ELG1 (AID 493106)
Method in brief: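 HEK293T cells expressing luciferase-tagged ELG1 were exposed to compound or DMSO vehicle for 16 hr at 37 °C, 5% CO2. Genotoxic stress raises ELG1 levels, so increased luciferase signal after ONE-Glo addition and 30 min at room temperature marks hits.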

[18] = molecular target: ATPase family AAA domain-containing protein 5 (Homo sapiens) (UniProt Q96QE3); test: Validation screen for small molecules that inhibit ELG1-dependent DNA repair in human embryonic kidney (HEK293T) cells expressing luciferase-tagged ELG1 (AID 493107);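 note: cells co-treated with the DNA-damaging agent 5-fluorouridine alongside compound; inhibitors lower the ELG1-luciferase luminescence signal; nearly all actives have a fitted effect of over 70% in size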
Method in brief: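 HEK293T cells expressing luciferase-tagged ELG1 were co-treated with 5-fluorouridine and compound or DMSO for 16 hr at 37 °C, 5% CO2. Luciferase activity was then read with ONE-Glo after 30 min at room temperature; suppressed signal indicates blocked ELG1 function.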

[19] = Nrf2 qHTS screen for inhibitors: Validation (AID 493153; active = well fitted inhibition curve with a large enough effect in the main read-out, with a control signal flat, not every such curve was filed as active); conditions: viability change: measured here: cytotoxicity max response
Method in brief: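 A549 cells carrying an ARE-driven firefly luciferase reporter, in 5% FBS OPTI-MEM, were treated with compounds in concentration-response for 18-24 h at 37°C. Viability was read by CellTiter-Fluor fluorescence, then Nrf2 activity by luciferase luminescence.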

[20] = qHTS for Inhibitors of Cell Surface uPA Generation: Validation Assay (AID 493164);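 note: RAW 264.7 macrophage cells exposed to compound for 18 h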
Method in brief: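 RAW 264.7, 4000 cells/well, o/n plating; cpd 7-pt 1:5 dilution 2.45 nM–38.3 uM final; 18 h, 37 C/5% CO2; ATP-Lite, 5 s luminescence exposure.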

[21] = molecular target: Peptidyl-prolyl cis-trans isomerase NIMA-interacting 1 (Homo sapiens) (UniProt Q13526); test: qHTS Validation Assay to Find Inhibitors of Pin1 (AID 504536; active = well fitted inhibition curve with a large enough effect in the polarisation, with a control signal flat, not every such curve was filed as active; the % refers to the polarisation)
Method in brief: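 Fluorescence polarization competition: compounds (titration) displace HiFluor-488-labeled Pin1-1b peptide from Pin1 (0.3 uM final) in pH 7.5 HEPES buffer with DTT, 10 min at room temperature; %Activity normalized to no-enzyme wells, curves fitted.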

[22] = molecular target: Phosphoglycerate kinase, glycosomal (Trypanosoma brucei brucei) (UniProt P07378); test: qHTS Validation Assay to Find Inhibitors of Phosphoglycerate Kinase (AID 504547)
Method in brief: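 PGK activity was coupled to GAPDH (100nM final), which generates the unstable substrate 1,3-bisphosphoglycerate in-well. Reactions ran 60 minutes at room temperature in 100mM TEA pH 7.6, 5mM MgCl2, 0.01% Tween-20, then Kinase-Glo Plus luminescence was read.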

[23] = molecular target: phosphoglycerate mutase (Leishmania major) (UniProt Q4Q090); test: qHTS Validation Assay to Find Inhibitors of Phosphoglycerate Mutase (AID 504548);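 note: end-point luminescence from Kinase-GloPlus after the PGAM reaction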
Method in brief: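 L. major PGAM (1.25nM final) was added to substrate buffer and pinned compound, incubated 45 minutes at room temperature, then Kinase-GloPlus added; luminescence read after 10 minutes. Buffer: 100 mM TEA pH 7.6, 5 mM MgCl2, 0.01% Tween-20.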

[24] = molecular target: Ubiquitin carboxyl-terminal hydrolase 1 (Homo sapiens) (UniProt O94782); test: Inhibitors of USP1/UAF1: Pilot qHTS (AID 504865);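 note: rhodamine fluorescence freed from ubiquitin-rhodamine substrate followed over time; top concentration of the series differs between compounds; nearly all actives have a fitted effect of over 35% in size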
Ubiquitin carboxyl-terminal hydrolase 1 (Homo sapiens), sequence (O94782 whole entry, looked up): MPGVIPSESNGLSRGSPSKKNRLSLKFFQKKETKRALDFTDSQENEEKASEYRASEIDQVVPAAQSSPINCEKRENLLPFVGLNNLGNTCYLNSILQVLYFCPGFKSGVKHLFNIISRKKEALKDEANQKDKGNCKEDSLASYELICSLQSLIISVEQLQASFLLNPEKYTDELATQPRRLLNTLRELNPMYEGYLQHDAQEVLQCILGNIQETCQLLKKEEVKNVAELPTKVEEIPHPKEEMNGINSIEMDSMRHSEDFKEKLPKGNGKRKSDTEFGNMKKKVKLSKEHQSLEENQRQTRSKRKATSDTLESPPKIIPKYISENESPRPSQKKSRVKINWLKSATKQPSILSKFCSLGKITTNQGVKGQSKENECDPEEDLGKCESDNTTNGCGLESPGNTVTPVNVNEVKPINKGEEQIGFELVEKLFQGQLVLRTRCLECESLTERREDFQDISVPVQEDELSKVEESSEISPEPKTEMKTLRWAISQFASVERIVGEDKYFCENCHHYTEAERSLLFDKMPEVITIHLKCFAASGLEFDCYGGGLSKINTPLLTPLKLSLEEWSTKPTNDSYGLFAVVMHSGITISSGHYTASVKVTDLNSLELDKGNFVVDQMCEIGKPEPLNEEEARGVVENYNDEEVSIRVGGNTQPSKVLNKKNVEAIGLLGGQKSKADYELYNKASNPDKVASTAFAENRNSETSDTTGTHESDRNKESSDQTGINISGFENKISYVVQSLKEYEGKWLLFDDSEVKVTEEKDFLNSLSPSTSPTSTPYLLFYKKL
Method in brief: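 Deubiquitinase activity followed as kinetic rhodamine fluorescence release from 150 nM Ub-Rho. 1 nM USP1/UAF1 with compound, after 15 min room-temperature preincubation, in HEPES pH 7.8 buffer containing TCEP, EDTA, BSA and Tween-20.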

[25] = qHTS for Inhibitors of ATXN expression: Validation (AID 588378); note: nearly all actives have a fitted effect of over 75% in size
Method in brief: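 Luciferase luminescence (Bright-Glo) from an ATXN2-FFLuc HEK293 line after 24 h compound exposure at 37 °C, preceded by a CellTiter-Fluor fluorescence viability read. Serial dilutions of a reference ATXN2 inhibitor and a luciferase inhibitor served as controls.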

[26] = molecular target: Glutaminase kidney isoform, mitochondrial (Homo sapiens) (UniProt O94925); test: qHTS for Inhibitors of Glutaminase (GLS): LOPAC Validation (AID 624146);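 note: glutamate product detected by oxidase and peroxidase coupled Amplex red fluorescence gain; nearly all actives have a fitted effect of over 60% in size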
Glutaminase kidney isoform, mitochondrial (Homo sapiens), sequence (O94925 whole entry, looked up, canonical isoform): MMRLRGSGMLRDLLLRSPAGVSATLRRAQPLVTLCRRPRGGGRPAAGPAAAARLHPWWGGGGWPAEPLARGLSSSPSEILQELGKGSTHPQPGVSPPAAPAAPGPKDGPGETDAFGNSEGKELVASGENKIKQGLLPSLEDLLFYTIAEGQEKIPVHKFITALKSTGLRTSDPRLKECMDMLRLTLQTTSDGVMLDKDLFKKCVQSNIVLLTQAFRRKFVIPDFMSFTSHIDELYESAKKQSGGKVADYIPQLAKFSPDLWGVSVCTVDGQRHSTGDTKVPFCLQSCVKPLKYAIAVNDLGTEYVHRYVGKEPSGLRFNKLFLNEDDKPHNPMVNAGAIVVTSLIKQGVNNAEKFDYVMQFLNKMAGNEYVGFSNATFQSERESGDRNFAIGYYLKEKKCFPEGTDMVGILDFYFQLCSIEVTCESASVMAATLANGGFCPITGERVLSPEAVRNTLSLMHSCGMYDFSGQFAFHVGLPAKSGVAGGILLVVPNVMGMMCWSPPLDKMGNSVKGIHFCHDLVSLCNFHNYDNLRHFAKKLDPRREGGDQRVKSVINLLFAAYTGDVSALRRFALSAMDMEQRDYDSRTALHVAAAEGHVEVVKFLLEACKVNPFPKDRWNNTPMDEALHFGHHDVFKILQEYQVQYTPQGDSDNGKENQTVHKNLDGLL
Method in brief: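 Assay buffer: 45 mM KH2PO4 pH 8.2, 0.02% Tween-20. hKGA acts on L-glutamine (1 mM solution added); product glutamate is reported by an oxidase/peroxidase Amplex Red coupling, with fluorescence taken at baseline and 30 min.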

[27] = molecular target: Glucagon-like peptide 1 receptor (Homo sapiens) (UniProt P43220); test: qHTS of GLP-1 Receptor Agonists: LOPAC Validation (AID 624148);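 note: higher luminescence signal means agonism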
Method in brief: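 HEK293 cells stably co-expressing GLP-1R and a cAMP-responsive luciferase reporter, plated 12 hours before compound, then incubated 4-6 hr at 37 deg C. Luminescence read 12 min after detection reagent.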

CN1C2CCCC1CC(NC(=O)c1nn(C)c3ccccc13)C2 (stereo not drawn)
inactive: outcome [1] | outcome [2] | Potency [3] | Potency [4] | Potency [5] | Potency [6] | outcome [7] | outcome [8] | outcome [9] | Potency [10] | Potency [11] | Potency [12] | Potency [13] | outcome [14] | outcome [15] | outcome [16] | Potency [17] | Potency [18] | outcome [19] | outcome [20] | Potency [21] | Potency [22] | outcome [23] | Potency [24] | Potency [25] | Potency [26] | outcome [27]
0.0672%: viability change [19]
